Screening results: PubChem BioAssay, National Center for Advancing Translational Sciences (NCATS)
Sfp inh: blocks B. subtilis Sfp PPTase activity; Q9F4F7; Biochemical Sfp PPTase activity, qHTS; Potency, µM, hits mostly inhibitors; 310,000 compounds, 3.5% hits;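 also: the enzyme is Sfp with the accession as filed and its product quenches rhodamine fluorescence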
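Fluorescence-quenching assay: 15 nM Sfp-PPTase preincubated 15 min at room temperature with compound, then 5 uM rhodamine-CoA and 12.5 uM BHQ-2-labelled YbbR peptide added. Fluorescence (ex 525/em 598 nm) read at start and after 30 min; difference gives rate.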
ALOX12 inh: blocks human arachidonate 12S-lipoxygenase; P18054; purified 12hLO, xylenol orange hydroperoxide absorbance; Potency, µM (highest dose often 108 µM), most hits filed as inhibitors; 580,000 compounds, 1.1% hits; AID 1671190
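Purified human 12hLO at 150 nM in 25 mM Hepes, 0.01% Triton X-100, pH 7.0, preincubated 15 min at room temperature with compound. Reaction started with 40 uM arachidonic acid, 30 min at room temperature. Hydroperoxide measured by Fe-xylenol orange, 573/405 nm absorbance ratio.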
JMJD2A Tudor: JMJD2A Tudor domain (human) inhibition; O75164; AlphaScreen JMJD2A-Tudor / H3K4me3 peptide binding; Potency, µM (doses to about 114 µM), hits mostly inhibitors; 390,000 compounds, 4.4% hits; AID 504339; also: nearly all actives have a fitted effect of over 50% in size
HP1b binding inh: blocks HP1-beta chromodomain binding to methylated histone tails | P83916 | AlphaScreen HP1-beta / biotin-H3K9me3 peptide binding | Potency, µM (series often up to 114 µM), most hits filed as inhibitors | 390,000 compounds, 0.56% hits | AID 540317; also: nearly all actives have a fitted effect of over 70% in size
Target sequence (P83916 whole entry, looked up): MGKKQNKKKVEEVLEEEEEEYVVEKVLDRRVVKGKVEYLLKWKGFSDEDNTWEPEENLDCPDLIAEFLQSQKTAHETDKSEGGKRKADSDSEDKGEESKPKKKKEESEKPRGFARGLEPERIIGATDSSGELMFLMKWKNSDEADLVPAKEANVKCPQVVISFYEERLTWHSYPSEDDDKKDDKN
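Compound inhibition of the preformed complex between 50 nM HP1-beta and 50 nM biotinylated H3K9me3 peptide was read by AlphaScreen. Buffer was PBS pH 7.4 with 0.01% Tween-20. Incubations ran 30 min at room temperature, with 10 ug/mL donor/acceptor beads.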
G9a block: G9a (human) methyltransferase inhibition; Potency, µM (doses to about 102 µM), most hits filed as inhibitors; 350,000 compounds, 8.8% hits; G9a H3K9 monomethylation, AlphaScreen, 2 h; also: nearly all actives have a fitted effect of over 75% in size
Target sequence (Q96KQ7 913-1193 limits assumed): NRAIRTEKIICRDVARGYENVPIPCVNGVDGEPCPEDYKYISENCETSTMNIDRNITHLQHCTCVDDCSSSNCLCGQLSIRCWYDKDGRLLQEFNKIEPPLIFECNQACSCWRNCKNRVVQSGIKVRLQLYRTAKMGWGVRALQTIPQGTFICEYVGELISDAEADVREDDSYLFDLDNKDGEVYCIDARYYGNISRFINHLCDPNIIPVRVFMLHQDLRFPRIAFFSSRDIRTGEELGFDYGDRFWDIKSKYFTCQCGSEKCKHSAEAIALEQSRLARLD
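Step 1: enzyme (final 20 nM) with compound, 15 min RT. Step 2: substrate peptide 500 nM and SAM 20 uM, 2 h RT. Step 3: anti-H3K9me1 antibody and AlphaScreen beads, 10 min, then plate read.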
BAZ2B block: BAZ2B (human) inhibition; 360,000 compounds, 4.4% hits; AlphaScreen BAZ2B-H3K14Ac peptide displacement; Potency, µM (series often up to 114 µM), actives largely listed as inhibitors; Q9UIF8; also: nearly all actives have a fitted effect of over 60% in size
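AlphaScreen displacement: compounds (up to 110uM) incubated 30 min at room temperature with a preformed 50 nM BAZ2B/50 nM biotinylated H3K14Ac peptide complex in PBS pH 7.4 with Tween-20. Donor and acceptor beads at 10 ug/mL final added, 20 min light-protected before reading.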
Numbers stand for hits; n = inactive; u = inconclusive; x = no result given; ! = repeats disagree; [ ] = dose if it differs, or a comment. Hits are enriched below; roughly 8.7% of the tested compounds scored in any of these assays. Calls follow the shape of the dose curve; as a rule, active = well fitted curve in the direction sought with a large enough effect; inconclusive = small, poorly fitted or top-dose-only effect, or another doubt; inactive = no such curve, though single readings can be large; an effect the other way counts as inactive or inconclusive.

SMILES | Sfp inh | ALOX12 inh | JMJD2A Tudor | HP1b binding inh | G9a block | BAZ2B block
COc1ccc(CC(=O)Nc2ccc(F)c(Cl)c2)cc1S(=O)(=O)N1CCOCC1 | x | n | n | n | n[12.7 µM] | n
CC1CCCCN1C(=O)CSc1nc(C2CC2)nc2c1cnn2-c1ccccc1 (stereo unspecified) | 20µM | u | n | n | u | n
COC(=O)c1ccc(/C=N/N2CCN(Cc3ccccc3Cl)CC2)cc1 | n | u | 8.91µM | n | n | n
Cc1ccc(-c2c(C(=O)Nc3ccccc3C)c(C)[nH]c(=S)c2C#N)o1 | 2.8µM | u | n[11.4 µM] | n | n | 79µM
N#C/C(=C(/O)c1cccc2ccccc12)c1nc2ccccc2[nH]1 | x | n | x | x | x | x
COc1ccc(NC(=O)c2c(NCc3sccc3C)sc3c2CCCCC3)c(OC)c1 | x | n | u | n | 11µM | 32µM
Cc1cc(C)c(S(=O)(=O)Nc2cccc3nsnc23)c(C)c1 | n | u | n | n | 3.2µM | n
CCc1ccc(-c2csc3[n+]2CCN3C(C)=O)cc1 | 40µM | u | n | n | 11µM | u
N#Cc1c(=O)c2nc(NCc3ccccc3)ncc2n2ccccc12 | n | n | 50µM | n | n[12.7 µM] | u
O=Nc1c(-c2ccccc2)cc2ccccn12 | n | n | n | n | 39.8µM | 79.4µM
CC(C)OCCCN1CN(S(=O)(=O)c2ccccc2)c2nc3ccccc3nc21 | n | u | n | n | 32µM | u
CCOc1ccc(/C=N/Nc2ccccc2)cc1 | n | u | n | n | 25.1µM | n
Cn1ccc2c(N3CCCC3)cc3c(c21)C1CCC3C1 (stereo unspecified) | x | 44.7µM | x | x | x | x
CCCSc1nnc(CSc2nc3ccccc3s2)n1-c1ccccc1 | n | n | n | n | n[0.501 µM] | n
O=C(/C=C/c1cn(CC(O)CN2CCCCCC2)c2ccccc12)c1cccs1 (stereo unspecified) | n | u | n | n | n | n
CC(NC(=O)c1nn(-c2ccccc2)c(=O)c2ccccc12)C1CC1 (stereo unspecified) | x | n | x | x | x | x
COc1ccc(C(N)CCc2ccc(C)o2)cc1 (stereo unspecified) | n | n | u | n | 79µM | u
N#C/C(=C\c1coc2ccc(O)cc2c1=O)C(=O)Nc1nc2ccccc2s1 | n | 11µM | 63µM | u | u | u
COc1cc(C2c3c(-c4cc(C)cc(C)c4O)n[nH]c3C(=O)N2Cc2cccnc2)ccc1O (stereo unspecified) | x | n | x | x | x | x
CCn1cc(CN2CCN(C(=O)c3ccc4[nH]ccc4c3)CC2)ccc1=O | x | n | x | x | x | x
CC(OC(=O)c1ccc2c(c1)NC(=O)CS2)C(=O)Nc1cccc(C(F)(F)F)c1 (stereo unspecified) | x | n | x | x | x | x
CCCCN(C(=O)CSc1nnc(-c2ccc(OC)cc2)n1C(C)C)c1c(N)n(Cc2ccccc2)c(=O)[nH]c1=O | n | n | n | n | 10µM | n
CCOc1ccc(NC(=O)c2c(NC(=O)CN3CCCC3)sc3c2CCC3)cc1 | n | n | n | n | n | u
COc1cccc(-c2noc(CC3CCN(C(=O)c4ccc(OC)c(OC)c4)CC3)n2)c1 | x | n | x | x | x | x
CC(=NNc1nc2ccccc2s1)c1ncccn1 | x | n | 45µM | n | x | x
SMILES | Sfp inh | ALOX12 inh | JMJD2A Tudor | HP1b binding inh | G9a block | BAZ2B block
CCOC(=O)c1ccc(-n2c(CN3CCOCC3)nc3ccc([N+](=O)[O-])cc3c2=O)cc1 | n | n | n | n | 45µM | n
CC(C)(C)c1cc(-c2n[nH]c(=S)n2-c2ccc(Cl)cc2)n[nH]1 | u | u | 39.8µM | n | u | u
C=CCNC(=S)Nc1ccc(N2CCOCC2)c(S(=O)(=O)Nc2ccccc2Cl)c1 | n | n | n | n | n | u
Cc1nc2cc(NC(C)C(=O)Nc3ccc(Cl)cc3)ccc2o1 (stereo unspecified) | x | n | x | x | x | x
S=C(NCCSc1ccc(Cl)cc1)Nc1ccc(Nc2ccccc2)cc1 | x | 35.5µM | x | x | x | x
COC(=O)c1cc(OC)ccc1OCC(=O)NCC(F)(F)F | x | n | x | x | x | x
COc1ccccc1NC(=S)NC(=O)c1ccc(-c2ccc(Cl)cc2)o1 | 18µM | u | n | n | n | n
CCOC(=O)c1c(NC(=O)CCc2ccc(CC)o2)sc(C)c1C | u | u | n | n | 28µM | n
COC(=O)c1ccc(NS(=O)(=O)c2ccc3c(c2)n(C)c(=O)n3C)cc1 | n | n | n | n | n | u
COc1cc2c(cc1OC)-c1cc(Nc3ccc(F)cc3)nc(=O)n1CC2 | n | n | n | n | n | n
Cc1ccc(C(C)C)c(OCC(=O)Nc2ccc(N3CCN(S(C)(=O)=O)CC3)cc2)c1 | n | n | n | n | 10µM | n
O=C(CCc1nc2ccccc2n1-c1ccccc1)NCCO | n | n | n | n | n | n
CCOc1ccc(S(=O)(=O)N2CCCCC2)cc1NC(=O)C1CSC2(C)CCC(=O)N12 (stereo unspecified) | x | n | n | n | 40µM | n
Cc1c(-c2ccccc2)oc2c(C(=O)Nc3ccc(N4CCN(C)CC4)cc3)cccc2c1=O | x | n | x | x | x | x
O=c1oc2ccccc2nc1/C=C(\O)c1ccc(Br)cc1 | 56µM | x | n | n | x | n
O=C(Nc1ccccc1F)c1cc2cc(Br)ccc2oc1=O | x | n | x | x | x | x
COc1ccc(C2Cn3nnc(C(=O)N4CCC(C(=O)NC5CC5)CC4)c3CO2)cc1 (stereo unspecified) | x | n | x | x | x | x
O=C(NC(=S)NCc1ccc2c(c1)OCO2)c1ccccc1 | n | 16µM | n | n | u | u
CC(Nc1ccc(F)cc1)C(=O)Nc1ccc(Cl)cn1 (stereo unspecified) | x | n | x | x | x | x
O=C(CCN1CCOCC1)c1ccccc1 | n | n | n | n | 45µM | n
CCOc1ccc(NC(=O)CN2C(=O)c3cccc4cccc2c34)cc1 | x | n | x | x | x | x
Cc1c(O)c(=O)n(-c2ccccc2)n1C | u | u | n | n | 8.9µM | n
COc1ccc(CNC(=O)COC(=O)CCCOc2ccc(Cl)cc2Cl)cc1 | n | n | n | n | n | n
Cc1cccc(CN2CCSCCS2(=O)=O)c1 | x | n | x | x | x | x
Fc1ccc(/C=N/Nc2ccc3ccccc3c2)c(F)c1 | x | 2.51µM | x | x | x | x
SMILES | Sfp inh | ALOX12 inh | JMJD2A Tudor | HP1b binding inh | G9a block | BAZ2B block
CCCCCC(=O)NNC(=O)Cc1ccc([N+](=O)[O-])cc1 | n | n | n | n | n | n
CC1CCC(NC(=O)COC(=O)CSc2ccc(C(N)=O)cc2[N+](=O)[O-])CC1 (stereo unspecified) | x | n | n | n | 50µM | n
O=C(O)c1cccc2c1CCN2C(=O)Nc1ccc(F)cc1 | x | n | x | x | x | x
COc1ccccc1-c1n[nH]c(=S)n1-c1ccccc1 | n | u | 7.94µM | n | 2.51µM | n
CC(=O)Nc1ccc(C(O)[C@H]2COCC(=O)N2CC2CCCCC2)cc1 (stereo partly specified) | x | n | x | x | x | x
Cc1ccc(CN2CC[C@@H]3[C@H]2C(=O)NC[C@H](CCC(=O)N2CCN(C)CC2)N3C)cc1 | x | n | x | x | x | x
O=C1CCN(C(=O)c2cccnc2)CCCC(C(=O)N2CCN(Cc3ccccc3F)CC2)CCN1 (stereo unspecified) | x | n | x | x | x | x
